In PubChem BioAssay (NCI):
About 83,000 compounds went through this panel and 20% of them were active in at least one assay; those are over-represented in the sample as a whole.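 Each cell line was grown in a 96-well plate and treated with one concentration of compound for 48 hours. Values below 10 were considered active.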 Values without a mark were called inactive. Calls of active or inactive are those of the source.

Tests used:
Assay in all cases: NCI-60 one-dose screen, 48 h (100 = growth as untreated, 0 = no growth, -100 = all killed)
Conditions in all cases: 10 µM unless noted
[1] = system: NCI-H23 lung
[2] = system: NCI-H226 lung
[3] = system: NCI-H322M lung
[4] = system: HOP-62 NSCLC
[5] = system: NCI-H460 lung
[6] = system: NCI-H522 lung
[7] = system: A549/ATCC NSCLC
[8] = system: 786-0 renal
[9] = system: COLO 205 colon
[10] = system: DU-145 prostate
[11] = system: K-562 leukemia
[12] = system: MALME-3M melanoma
[13] = system: MDA-MB-231 breast
[14] = system: RXF 393 renal
[15] = system: SF-268 CNS
[16] = system: SF-295 CNS
[17] = system: SF-539 CNS
[18] = system: UACC-257 melanoma
[19] = system: M14 melanoma
[20] = system: HOP-92 NSCLC

| Compound | growth [1] | growth [2] | growth [3] | growth [4] | growth [5] | growth [6] | growth [7] | growth [8] | growth [9] | growth [10] | growth [11] | growth [12] | growth [13] | growth [14] | growth [15] | growth [16] | growth [17] | growth [18] | growth [19] | growth [20] |
| --- | --- | --- | --- | --- | --- | --- | --- | --- | --- | --- | --- | --- | --- | --- | --- | --- | --- | --- | --- | --- |
| CC(=O)c1cccc(S(=O)(=O)F)c1 | 100% | 97.2% | 95.6% | 98.4% | 109% | 89.8% | 98.6% | 98.4% | 114% | 108% | 112% | 98.7% | 104% | 98.8% | 108% | 83.1% | 89.1% | 99.2% | 91.3% | – |
| O=C(O)C(F)F | 107% | 89.9% | 114% | 86.9% | 89.2% | 101% | – | 106% | 105% | 107% | 92.4% | 102% | 98.9% | 97.1% | 98.9% | 101% | 97.1% | – | 107% | 107% |
| CC1=C([Te]c2ccccc2)C(=O)c2ccccc2C1=O | -33.9% (active) | -52.1% (active) | -22.8% (active) | -49.5% (active) | -57.7% (active) | -15.3% (active) | -66.1% (active) | -46.2% (active) | -83.6% (active) | -53.4% (active) | 14.7% | -49.5% (active) | -24.6% (active) | -35.5% (active) | -18.1% (active) | -34.5% (active) | -71.4% (active) | -26.2% (active) | -22.1% (active) | -53.8% (active) |
| CC[C@@H](C)C(=O)O[C@H]1[C@H](O)[C@H]2[C@@H](CN3C[C@@H](C)CC[C@H]3[C@@]2(C)O)[C@@H]2C[C@]34O[C@]5(O)[C@@H](OC(=O)[C@@](C)(O)CC)CC[C@@]3(C)[C@@H]5[C@@H](OC(C)=O)[C@@H](OC(C)=O)[C@H]4[C@@]21O | 99.1% | 81.2% | 106% | 82.8% | 111% | 100% | 70.5% | 101% | 92.1% | 107% | 83.9% | 103% | 94.2% | 94.5% | 102% | 97.2% | 100% | – | 95.6% | 90% |
| CCC1(CCSC#N)C(=O)NC(=O)NC1=O | 91.5% | 104% | 97.9% | 94.9% | 107% | 109% | 106% | 93.5% | 108% | 106% | 86.5% | 86.2% | 106% | 117% | 97.2% | 100% | 94.9% | 98.9% | 94.6% | 85.8% |
| Nc1cccnc1 | 109% | 107% | 105% | 104% | 115% | 91.6% | 106% | 109% | 115% | 125% | 105% | 120% | 110% | 126% | 108% | 122% | 113% | 82.9% | 113% | 101% |
| c1ccc2c(c1)O[As](O[As]1Oc3ccccc3O1)O2 | 43.8% | 65.2% | 58.5% | 50.6% | 54.8% | – | – | 25.3% | 50.3% | 60.6% | 5.83% (active) | -7.18% (active) | 62% | 42.4% | 19.2% | 99.3% | -32.9% (active) | – | 52.2% | -12.2% (active) |
| Cc1cc(N)ccc1N | 105% | 92% | 95% | 93.9% | 106% | 106% | 98.2% | – | 120% | 115% | 105% | 105% | – | 103% | 103% | 108% | 95.8% | 97.2% | 104% | 95.1% |
| C[C@]12CC[C@H]3[C@@H](CC=C4c5nc(N)sc5CC[C@@]43C)[C@@H]1CC[C@@H]2O | 98.4% | 97.1% | 108% | 100% | 96% | 89.7% | 94.5% | 100% | 113% | 103% | 95.2% | 107% | 111% | 99.4% | 97.1% | 100% | 98.5% | 92.6% | 98.7% | 105% |
| NC1CN2CCC1CC2 (stereo not drawn) | 98.7% | 101% | 96.5% | 101% | 109% | 97.9% | 105% | 89.4% | 104% | – | 87.6% | 105% | 98.3% | 103% | 97.2% | 95.9% | 95.6% | 101% | 97.8% | 77.7% |
| COc1cc(-c2ccc(N)c(OC)c2)ccc1N | 101% | 110% | 84.4% | 95.5% | 114% | 131% | 108% | 106% | 120% | 103% | 138% | 78.1% | 103% | – | 103% | 104% | 110% | 134% | 113% | 110% |
| C[C@@H]1C/C=C\C(=O)O[C@H](/C=C/C#C/C=C/C(C)(C)[C@@H](O)c2cccc(O)c2Br)[C@@H](C)/C=C/[C@H](C)C[C@H](OC(N)=O)C1 | 40.6% | 20.1% | 54.1% | 13.1% | 17.1% | 16.7% | 28.5% | 37.2% | -26.1% (active) | 47.6% | 6.76% (active) | 28.4% | 2.09% (active) | 27.4% | 40.4% | -6.34% (active) | 30.6% | -11.1% (active) | 0.391% (active) | 9.34% (active) |
| O=S1(=O)OCCO1 | 96.5% | 103% | 95.4% | 103% | 103% | 96.3% | 102% | 101% | 106% | 104% | 99.1% | 88.8% | – | 103% | 98.2% | 98.3% | 95.1% | 96.7% | 103% | 102% |
| c1ccc(CCN2CCCCC2)nc1 | 103% | 101% | 106% | 95.6% | 114% | 101% | 95.7% | 101% | 106% | – | 97.6% | 141% | 97.8% | 114% | 103% | 98% | 102% | 108% | 99.5% | 91.7% |
| COc1ccc(N)cc1N | 96.8% | 103% | 96.1% | 95.5% | 107% | – | 118% | 102% | 121% | 120% | 115% | 117% | 99% | – | 128% | 105% | 92.8% | – | 111% | 85.7% |
| COc1ccc(N)cc1OC | 105% | 107% | 114% | 104% | 119% | 103% | 105% | 102% | 109% | – | 129% | 129% | 87.1% | 125% | 106% | 93.9% | 110% | 107% | 109% | 91.2% |
| Cc1cc(Br)c([N+](=O)[O-])cc1[N+](=O)[O-] | 98.6% | 95.5% | 132% | 100% | 97.5% | -28% (active) | 101% | 103% | 72.9% | 89.4% | 75% | 128% | 97.8% | 103% | 97.2% | 114% | 97.9% | 98.7% | 96.2% | 134% |
